The list is not random: actives were taken first. Their share in the collection is about 11%.
USP17 inh – human USP17-like deubiquitinase inhibition; A8MUK1; purified USP17, Ub-rhodamine cleavage fluorescence, 3 h; inhibition, % at 50 µM; hit rate 6.5% among 47,000
USP28 block – blocks human USP28 ubiquitin-rhodamine cleavage; purified USP28, Ub-rhodamine cleavage fluorescence, 30 min; inhibition, % at 25 µM; hit rate 3% among 47,000
OTUD3 inh – inhibitors of human OTUD3 deubiquitinase; Q5T2D3; purified OTUD3, Ub-rhodamine fluorescence, 2 h; inhibition, % at 25 µM; hit rate 0.7% among 47,000; AID 1645858
Target sequence (Q5T2D3 whole entry, looked up): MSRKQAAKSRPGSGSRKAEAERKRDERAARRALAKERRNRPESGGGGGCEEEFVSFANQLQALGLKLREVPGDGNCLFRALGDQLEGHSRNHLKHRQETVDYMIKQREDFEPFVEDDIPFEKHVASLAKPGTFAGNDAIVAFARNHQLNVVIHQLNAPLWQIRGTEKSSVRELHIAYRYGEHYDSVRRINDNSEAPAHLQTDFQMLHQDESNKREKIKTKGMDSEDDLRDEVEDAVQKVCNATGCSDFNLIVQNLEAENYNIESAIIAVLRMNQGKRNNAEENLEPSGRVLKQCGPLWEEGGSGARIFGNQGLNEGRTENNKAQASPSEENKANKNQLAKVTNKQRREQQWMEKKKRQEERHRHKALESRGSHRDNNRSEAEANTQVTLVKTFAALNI
USP30 block – inhibitors of human USP30 deubiquitinase | purified USP30, Ub-rhodamine cleavage fluorescence | inhibition, % at 25 µM | Q70CQ3 | hit rate 5.3% among 47,000
Of the large screens only hits and unclear results are named; the others gave an inactive call. No stated cut-off is given here; in the data, active means inhibition above about 30%; inactive means the rest.

Cc1cccc(OCCCSc2nc3ccccc3[nH]2)c1	USP28 block 44.7
Cc1cc(C(=O)CSc2nc3ccccc3[nH]2)c(C)n1C1CC1	none (no result: USP28 block, USP30 block)
COc1cc(NC(=O)Cn2cc(C(=O)c3ccccc3)c(=O)c3cc(Cl)ccc32)cc(OC)c1	none
CS(=O)(=O)N1CC(C(=O)NCc2ccccc2)Oc2ccccc21 (centres undefined)	none
Cc1ccc(-c2csc3ncn(Cc4ccco4)c(=O)c23)cc1	USP28 block 32
COc1ccccc1Nc1cc(C)nc2nc(-c3ccco3)nn12	USP17 inh 40.8
CCc1nc(Nc2ccc3c(c2)SC2=NCCN23)c2oc3ccccc3c2n1	USP17 inh 61.4, USP28 block 62.7, USP30 block 41.3
O=C(CC(NCc1ccco1)C(=O)O)Nc1ccccc1Cl (centres undefined)	none
Cn1c(COc2ccccc2)nnc1SCC(=O)Nc1ccc(N2CCOCC2)cc1	USP28 block 58.1, USP30 block 31.1
Cc1c(C(=O)NCc2cccc(Br)c2)oc2c1-c1[nH]ncc1CC2	USP17 inh 62
O=C1NC[C@@H](CCC(=O)N2CCCC2)N2C[C@@H](NCc3ccc(F)cc3)C[C@@H]12	none
CCCN(CC(=O)Nc1ccccc1C)CC(=O)Nc1cccc2ccccc12	USP30 block 37
COc1ccc(C)cc1NC(=O)Cc1csc(NC(=O)c2ccc(=O)[nH]c2)n1	USP17 inh 71
COc1ccc(-n2nnnc2CN2CCN(S(=O)(=O)c3ccc(F)cc3)CC2)cc1	USP17 inh 34
COc1ccc(NC(=O)COc2cccc3c2CCNC3=O)cc1OC	none
Cn1cnnc1Sc1ncnc(N)c1[N+](=O)[O-]	USP30 block 33.5
COc1ccc(C)cc1NC(=O)C(Sc1nnc(C2CC2)n1Cc1ccccc1)c1ccccc1 (centres undefined)	USP28 block 30.1, USP30 block 36.9
Cc1[nH]c2ccccc2c1CCNC(=O)/C(=C/c1ccccc1)NC(=O)c1ccccc1	none
CCCCCNc1ncnc2c1CN(C1CCNC1)C(=O)CN2C (centres undefined)	none
O=C(NCC1CCCCC1)N1C[C@H]2C[C@H](C(=O)N3CCCC3)[C@@H](C1)O2	none
COc1ccc(Cc2nnc(Nc3ccc(Cl)cc3)[nH]c2=O)cc1	none
O=C(CCn1cnc2ccccc2c1=O)Nc1ccc(Cl)cc1	USP17 inh 40.0
CN1CCN(c2ccc(NC(=O)Nc3ccc(C(F)(F)F)cc3)cc2)CC1	none
O=C(COC(=O)c1cc(=O)[nH]c2ccccc12)c1ccc(Cl)cc1	none
CC(C)c1ccc(N2CCN(Cc3ccc(F)cc3F)C2=O)cc1	none
Cn1cccc1C(=O)N1CCN(C2CCN(Cc3cc4ccccc4o3)CC2)C(=O)C1	none
COc1ccc(NC(=O)CCCSc2nc3ccccc3[nH]2)cc1OC	none
CC(=O)c1oc2nc3c(c(-c4ccc(Cl)cc4)c2c1N)CCc1ccccc1-3	USP17 inh 38.4, OTUD3 inh 37.4
CC(C)(C)c1cc(CCC(=O)Nc2c3c(nc4c2CCC4)CCCC3)cc(C(C)(C)C)c1O	USP28 block 34, USP30 block 77
Cc1ccccc1OCCCn1c(CN(C)C(=O)c2ccco2)nc2ccccc21	USP17 inh 30
O=C(Nc1ccccc1Cl)N(Cc1cc2cc3c(cc2[nH]c1=O)OCCO3)C1CCCCC1	USP17 inh 52
CN(C)S(=O)(=O)N1CCCC2(C1)Nc1cccnc1NC2=NC1CCCC1 (centres undefined)	none
O=C(Cc1noc2ccccc12)N1CCCCC1c1nc2ccccc2s1 (centres undefined)	none
CCOc1ccc(NC(=O)COc2cccc3c2CCN(CC)C3=O)cc1	USP28 block 75
O=C(Cc1nc2ccccc2[nH]1)NCc1ccc(F)cc1	none
Cn1nc(C(=O)Nc2cccc(F)c2)c(=O)c2ccccc21	USP17 inh 45, USP30 block 37
O=C(Cn1cnc(S(=O)(=O)N2CCCCC2)c1)Nc1ccc2c(c1)OCO2	USP17 inh 35
Cc1cccc(C(=O)N2CCN(c3nc(-c4ccc(Cl)cc4)no3)CC2)c1	USP30 block 40
Cc1cc(Nc2ccc(Cl)cc2)n2nc(-c3ccco3)nc2n1	USP17 inh 36
Cc1ccccc1CNC(=O)CCn1cnc2ccccc2c1=O	none
Cc1cc(O)c2c(=O)c3c(O)cccc3oc2c1O	USP17 inh 37
CCc1ccc(C(=O)NCc2ccc(N3CCOCC3)nc2)cc1	none
CCc1ccc2c(c1)[C@]1(C(=O)N2)N2CCC[C@H]2[C@@H](C(=O)c2ccco2)[C@]12C(=O)Nc1ccccc12	none
COC(=O)c1ccc(NC(=O)/C=C/c2ccc(F)cc2)cc1	USP17 inh 85.8, USP28 block 95.6, USP30 block 90.3
O=C(C1CC1)N1CCC2(C1)c1ccccc1S(=O)(=O)N2Cc1ccc(F)cc1 (centres undefined)	USP30 block 36
COc1ccc(-c2cc3nc(C)cc(NCCc4ccccc4)n3n2)cc1OC	none
CC(=O)N1CCCCCC1C1CCN(Cc2nc(C3CC3)no2)CC1 (centres undefined)	none
COc1ccc2c(CC(=O)Nc3ccc(C)c(S(=O)(=O)Nc4ccc(C)cc4C)c3)coc2c1	none
COc1cccc(CNc2nccn(-c3ccc4c(c3)OCCO4)c2=O)c1	none
O=C(CSc1cn(CC(=O)N2CCCCC2)c2ccccc12)Nc1ccc2c(c1)OCO2	none
C[C@]12C(=O)N(c3ccc(C(=O)NCc4ccc(F)cc4)cc3)C(=O)N1CCc1c2[nH]c2ccccc12	USP17 inh 34.6, USP30 block 52.0
COc1cccc(-c2ccnc3[nH]c(=O)[nH]c(=O)c23)c1	USP17 inh 73.9, USP30 block 63.1
Cn1c(=O)c2nc(-c3ccc(Cl)cc3)nnc2n(C)c1=O	none
Cc1cc(NC(=O)c2nnn(-c3ccc(Cl)cc3)c2C)no1	none
COc1cc(OC)cc(C(=O)Oc2ccc(-c3ccc(C#N)cc3)cc2)c1	none
O=C(Nc1cccc(F)c1)c1cnn(-c2ccccc2)c1C1CCNCC1	none
NS(=O)(=O)c1ccc(CCNC(=O)c2nc(-c3ccccc3)n(-c3ccccc3)n2)cc1	none
COCCCNC(=O)c1c(N2CCCC2=O)c2cc(C)ccc2n1C	none
CCOc1cc2[nH]c(=O)n(Cc3cccnc3)c(=O)c2cc1OCC	USP30 block 33
Cc1cc(Nc2cc(F)ccc2F)n2nc(-c3ccco3)nc2n1	none
CCN1CCc2c(OCC(=O)Nc3cc(C(F)(F)F)ccc3Cl)cccc2C1=O	USP17 inh 74, USP28 block 33, USP30 block 98
O=C(CN1CCC2(CC1)N=C(c1ccc(F)cc1)C(=O)N2)Nc1ccc(F)c(F)c1	USP30 block 43.6

Assay outcomes as filed in PubChem.
